Experimental data as given in PubChem BioAssay AID720591 (Broad Institute, 2013).
Screen size: about 1,200 compounds; about 60 (5%) were called active. Another 1% or so got no clear call; they are omitted.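 The calls were made as follows: active = Decreasing signal and fitted IC50 at most twice the top valid tested dose; inconclusive = Bad fit or a level curve showing 30 to 70% inhibition; inactive = the rest.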 A selection follows. Results with a measured potency or affinity are listed apart.

target: NAD-dependent protein deacylase sirtuin-5, mitochondrial (Homo sapiens) (UniProt Q9NXA8); experiment: sirtuin-5 deacylation blockers, concentration series – biochemical, fluorescence imaging, cherry-pick, set 5, dose response (AID 720591); conditions: Purified SirT5, succinyl-peptide AMC, trypsin-coupled fluorescence; series mostly up to 15 µM
Sequence (Q9NXA8 whole entry, looked up): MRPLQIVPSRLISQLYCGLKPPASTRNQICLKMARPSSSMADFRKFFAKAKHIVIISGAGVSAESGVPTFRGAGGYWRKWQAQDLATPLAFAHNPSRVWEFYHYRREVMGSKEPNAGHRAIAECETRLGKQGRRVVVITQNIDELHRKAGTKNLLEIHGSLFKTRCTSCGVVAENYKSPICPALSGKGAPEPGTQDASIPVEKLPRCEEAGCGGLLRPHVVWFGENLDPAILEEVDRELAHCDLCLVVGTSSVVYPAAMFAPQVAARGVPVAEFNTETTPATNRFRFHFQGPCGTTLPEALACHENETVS

outcome, inactive:
O=C(Cc1ccc(Cl)cc1)Nc1ccc(C(=O)N2CCCCC2)cc1
CN(C)C(=O)c1ccc(NC(=O)c2sccc2-c2ccccc2)cc1
O=C(Cc1ccc(Cl)cc1)Nc1ccc(CN2CCCCC2)cc1
O=C(Nc1cccc(Br)c1)c1ccc(CSc2ccccc2)cc1
C[C@@H](CSc1ccc(Br)cc1)CN1CC[C@H](NC(=O)OCc2ccccc2)CCC1=O
Cc1cccc(C)c1NC(=O)CN(Cc1ccccc1)Cc1ccccc1
CC(C)C(=O)Nc1cccc(COc2ccccc2CN(Cc2ccccc2)C(=O)OC(C)(C)C)c1
Cc1ccc(CNC(=O)CCc2ccc(S(=O)(=O)NCC(C)C)cc2)cc1
Cc1ccn2cc(CSc3ccccc3)nc2c1
Clc1ccc(SCc2cn3ccccc3n2)cc1
Cc1cccc(COC[C@H](Cc2ccccc2)N2CCN(C(=O)c3cc(Cl)cc(Cl)c3)CCC2=O)c1
CCOC(=O)C1(C)CCN1C(=O)c1cccc(Cl)c1 (configuration not stated)
COc1cc(OC)c(NS(=O)(=O)c2cc(C(=O)OCC(=O)NCC3CCCO3)ccc2OC)cc1Cl (configuration not stated)
COc1cc(C(=O)N2CCNCC2)cc(OC)c1OC
COc1cc(C(=O)NCCN2CCN(C(=O)c3cc(OC)c(OC)c(OC)c3)CC2)cc(OC)c1OC
CCN(C(=O)COC(=O)CNC(=O)c1ccccc1C)C1=CCCCC1
COc1ccc(-n2c(SCC(N)=O)nnc2-c2ccco2)cc1
CNC(=O)CSc1nnc(-c2ccco2)n1-c1cccc(OC)c1
COc1ccc(-c2cccc(C3CC=CC4C3C(=O)N(Cc3ccccc3)C4c3ccc(C(F)(F)F)cc3)c2)cc1 (configuration not stated)
CC(=O)N1N=C(c2cccc(NS(C)(=O)=O)c2)CC1c1cccs1 (configuration not stated)
COC(=O)c1ccc(C)c(NC(=O)CSc2sc3c(O)cc(=O)[nH]c3c2C#N)c1
CSc1nsc(SCC(=O)Nc2ccc(Cl)c(C(=O)O)c2)n1
CCCCc1c(-c2ccccc2F)ncn1CCc1ccccc1OC
C[C@H](NC(=O)OCc1ccccc1)C(=O)NNC(=O)[C@H](C)NC(=O)OCc1ccccc1
CC(C)c1ccc(NC2CCCN(C(=O)CC3CCCC3)C2)cc1 (configuration not stated)
Cc1ccsc1C(=O)NNC(=O)CCN1CCN(c2ccccc2)CC1
Cc1ccc(-c2csc(NC(=O)Cn3[nH]c(=O)c4ccccc4c3=O)n2)cc1
Cc1sc(NC(=O)Cn2[nH]c(=O)c3ccccc3c2=O)nc1-c1ccccc1
CCN(c1ccccc1)S(=O)(=O)c1ccc2[nH]c(=O)[nH]c2c1
Cc1cc(C)c(OCC(=O)NCC(C)(C)N2CCOCC2)c(C)c1
Cc1ccc2cc(CN(Cc3ccc(F)cc3)Cc3nnnn3C3CCCC3)c(=O)[nH]c2c1
Cn1cc(Br)c(C(=O)Nc2c(F)c(F)c(F)c(F)c2F)n1
CN(C)CCNC(=O)c1cccc(S(=O)(=O)Nc2ccccc2F)c1
CCN(CC(=O)Nc1ccc(NC(C)=O)cc1)C(=O)c1ccc(COc2ccc(C(C)(C)C)cc2)cc1
COc1ccc(OCC(=O)Nc2ccc(NC(=O)c3cccs3)cc2)cc1
Cc1ccc(C(C(=O)NC2CCCC2)N(Cc2ccco2)C(=O)CCC(=O)Nc2cc(C)on2)cc1 (configuration not stated)
Cc1ccccc1OCC(O)CN1CCN(CC(O)COc2ccccc2C)CC1 (configuration not stated)
CCOC(=O)C1CCc2c(ccc3ccccc23)N1CCC#N (configuration not stated)
CC(C)(C)Cc1nnc(NC(=O)Cc2cccs2)s1
CN(C)CCCNC(=O)c1cc(C(=O)c2ccccc2F)c[nH]1
COc1ccc(C(=O)OCCN2CCCCC2)cc1
Cc1ccc(C(C(=O)NC(C)(C)C)N(Cc2ccco2)C(=O)CCC(=O)Nc2ccccn2)cc1 (configuration not stated)
CCC(C)(C)NC(=O)C(c1ccc(OC)cc1)N(Cc1ccco1)C(=O)CCC(=O)Nc1cc(C)on1 (configuration not stated)
COc1ccc([C@H]2N[C@]3(CCCN(Cc4cccn4C)C3=O)[C@H]3C(=O)N(C)C(=O)[C@@H]23)cc1
C=CCn1c(SCC(=O)c2ccc(O)c(O)c2)nnc1-c1ccc(C)cc1
COc1ccc(C)cc1N(C)C(=O)Cc1c(C(=O)O)n(C)c2ccccc12
COc1ccccc1NC(=O)CNc1ccc(F)c(Cl)c1
CC1CN(CCOc2ccccc2-c2ccccc2)CC(C)O1 (configuration not stated)
CCc1ccc(N(C(=O)CCC(=O)Nc2cc(C)on2)C(C(=O)NC2CCCC2)c2ccco2)cc1 (configuration not stated)
COc1cc(C(C)=O)ccc1OCc1cn(CC(=O)c2ccc(O)cc2)nn1
CS(=O)(=O)N(CC(=O)N1CCCCCC1)c1cccc(F)c1
CS(=O)(=O)N(CC(=O)N1CCCC1)c1cccc(F)c1
C#CC1(NC(=O)NCCCC)CCCCC1
Fc1ccc(-c2nc3ccc(Cl)cn3c2Cc2cccc(F)c2)cc1
Cc1ccc2nc(-c3ccccc3)c(Cc3cccc(Cl)c3)n2c1
COc1ccccc1CNS(=O)(=O)c1cccs1
C=C(C)Cn1c(N2CCN(c3ccc(OC)cc3)CC2)nc2c1c(=O)n(C)c(=O)n2C
Cn1cnc2c(NCc3ccco3)ncnc21
COC(=O)c1cccc(NC(=O)CSc2nnc(COc3ccc(C#N)cc3)n2-c2ccccc2)c1
Cc1cn(CC(=O)NCc2ccccc2)c(=O)[nH]c1=O
O=C1OCCOC2CCCc3oc(C4=CCCCC4)c1c32 (configuration not stated)
Cc1ccc(NS(=O)(=O)c2ccc3c(c2)N(C)CCO3)cc1
Cc1ccc2nc(SC(C)C(=O)N3CC(C)OC(C)C3)[nH]c2c1 (configuration not stated)
Cc1ccccc1NS(=O)(=O)c1ccc(C(=O)NCC2CCCO2)cc1 (configuration not stated)
O=C(c1ccc(F)cc1)N1CCOCC1
O=C(CSc1ccccc1Cl)N1CCOCC1
CCOc1ccc(C(C)C)cc1S(=O)(=O)n1ccnc1C
Cc1ccc(S(=O)(=O)N(C)c2ccc(NS(C)(=O)=O)cc2)cc1
Cc1cccc(OC(=O)Nc2ccc(C(=O)O)c(O)c2)c1
Cc1ccc(NC(=O)COCC(=O)Nc2ccc(F)cc2)cc1
O=C(Nc1ccccc1C(=O)O)c1cc(S(=O)(=O)Nc2ccccc2)ccc1Cl
Cc1cc(NC(=O)CCC(=O)N(CCc2ccccc2)C(C(=O)NC2CCCC2)c2ccco2)no1 (configuration not stated)
COc1ccc(CCNS(=O)(=O)c2cc3c4c(c2)CC(=O)N4CCC3)cc1
Nc1cccc(-c2csc(-n3ncc(C(=O)O)c3C(F)(F)F)n2)c1
O=C(O)c1ccc2c(c1)ncn2C1CCCC1
Cc1ccnc(NC(=O)CCC(=O)N(Cc2ccco2)C(C(=O)NC(C)C)c2ccc(F)cc2)c1 (configuration not stated)
NNC(=O)Cn1c(-c2ccccc2)cc2ccccc21
CC(C)(C)OC(=O)N(CCc1ccccc1)Cc1ccc(OCc2cccc(NC(=O)C3CC3)c2)cc1
COc1ccc(CCNC(=O)[C@H](C)NC(=O)N2CCn3c2nc2ccccc23)cc1OC
Cc1ccccc1CN1CCN(Cc2ccc3cccc(F)c3n2)CC1CCO (configuration not stated)
CNCc1cc(Br)c(OCC(=O)Nc2ccccc2OC)c(OC)c1
COc1cccc(NC(=O)c2ccccc2)c1
COc1ccc(CC(=O)Nc2ccc(C(=O)NCC(C)C)cc2)cc1
Cc1cc2nc(CSc3ccccc3)cc(=O)n2[nH]1
CCCCCCCCN1[C@@H](CC(=O)O)c2cc(C(F)(F)F)ccc2S1(=O)=O
Cc1c(Cc2ccc3c(c2)OCO3)sc(NC(=O)c2ccccc2)c1C(N)=O
Clc1ccc2nc(CSc3ccccc3)cn2c1
Cc1cccc2nc(CSc3ccc(Cl)cc3)cn12
Cc1cccc(N(C(=O)c2snc(C(N)=O)c2N)C(C(=O)NCC2CCCO2)c2ccc3ncccc3c2)c1 (configuration not stated)
O=S(=O)(NCc1ccc2c(c1)OCO2)c1ccccc1F
Cc1cccc(Cl)c1NC(=O)NCCCN1CCCCC1C (configuration not stated)
Cc1ccc(S(=O)(=O)N2CCOCC2)cc1NC(=O)CSc1nnc2n1CCCCC2
CCN(CC)c1ccc(S(=O)(=O)N2CCOCC2)cc1NC(=O)Nc1ccccc1
CCOC(=O)C(N)CSC1CC(=O)N(c2ccc(OCC)cc2)C1=O (configuration not stated)
CCOc1ccc(CN2CCN(C(=O)c3cccc(F)c3)CC2)cc1
Cc1cccc(N2CCN(C(=O)c3ccc4nc[nH]c4c3)CC2)c1C
CCc1nnc(NC(=O)CCC(=O)N2CCN(c3cc(C)ccc3C)CC2)s1
COc1cc(C(C)=O)ccc1OC(=O)CN1C(=O)c2ccccc2C1=O
CC1(C(=O)NS(=O)(=O)c2ccccc2Cl)CCN1C(=O)Cc1cccc2ccccc12 (configuration not stated)
Cc1c(C(=O)c2ccc(N(C)C)cc2)c2ccccn2c1CCC#N
CCc1nonc1NC(=O)c1oc2ccc(Cl)cc2c1C
COc1ccc2c(c1)C(=O)O[C@@H](c1ccccc1)C[C@@H](O)C(=O)CC2
COc1ccc(OC)c(NC(=O)CSc2nnc(CNC(=O)c3cccs3)o2)c1
CCOc1ccc(OCC)c(NC(=O)C2CCCN(C(=O)c3ccc(Cl)cc3)C2)c1 (configuration not stated)
COc1ccc(C(=O)OC(C)C(=O)NCC2CCCCC2)cc1S(=O)(=O)N1CCOCC1 (configuration not stated)
CCC(=O)Nc1cccc(-c2cc3ccccc3oc2=O)c1
COc1cc2cc(C#N)c(SCC(=O)Nc3cc(C)on3)nc2cc1OC
